Legend:
Test in all cases: DAPPL (digital affinity profiling via proximity ligation, sequencing); 10 mM Tris-HCl pH 7.5, 50 mM NaCl, 1 mM DTT, 4% glycerol, room temperature, 30 min; GST-TFs on glutathione beads, 16-mer random dsDNA library, 0.1% formaldehyde crosslink after washing; high values mean tight binding
Conditions in all cases: protein: recombinant; tags: N-terminal GST; dsDNA, one strand shown
ELK1 = molecular target: T1, ELK1 (Homo sapiens, UniProt P19419 1-428)
T1 sequence: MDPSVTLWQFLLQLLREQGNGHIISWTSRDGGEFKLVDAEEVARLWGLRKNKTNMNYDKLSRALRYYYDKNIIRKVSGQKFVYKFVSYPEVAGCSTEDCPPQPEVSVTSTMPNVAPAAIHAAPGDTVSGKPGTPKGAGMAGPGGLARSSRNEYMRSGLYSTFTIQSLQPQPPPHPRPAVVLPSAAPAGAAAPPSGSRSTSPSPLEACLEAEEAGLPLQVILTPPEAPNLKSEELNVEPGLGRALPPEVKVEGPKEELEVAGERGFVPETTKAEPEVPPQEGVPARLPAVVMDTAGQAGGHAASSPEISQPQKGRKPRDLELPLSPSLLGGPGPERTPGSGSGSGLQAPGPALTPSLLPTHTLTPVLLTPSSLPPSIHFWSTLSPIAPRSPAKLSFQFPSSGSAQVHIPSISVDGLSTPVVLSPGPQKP
How it was run: (§1)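 Binding signal is defined as a hexamer's read frequency for one factor over its frequency for the tag-only sample. To obtain reads, GST-fused human transcription factors were expressed in yeast, captured on glutathione beads, barcoded with DNA and pooled with that sample. Pools met 200 nmole of a 16-mer random double-stranded DNA library in Tris/NaCl/DTT/glycerol buffer for 30 min at room temperature before washing, 0.1% formaldehyde crosslinking, proximity ligation (BsaI/T4 ligase, 1 h, 37 °C), PCR and Illumina NextSeq500 sequencing.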

GABPA = molecular target: T2, GABPA (Homo sapiens, UniProt Q06546 1-454)
T2 sequence: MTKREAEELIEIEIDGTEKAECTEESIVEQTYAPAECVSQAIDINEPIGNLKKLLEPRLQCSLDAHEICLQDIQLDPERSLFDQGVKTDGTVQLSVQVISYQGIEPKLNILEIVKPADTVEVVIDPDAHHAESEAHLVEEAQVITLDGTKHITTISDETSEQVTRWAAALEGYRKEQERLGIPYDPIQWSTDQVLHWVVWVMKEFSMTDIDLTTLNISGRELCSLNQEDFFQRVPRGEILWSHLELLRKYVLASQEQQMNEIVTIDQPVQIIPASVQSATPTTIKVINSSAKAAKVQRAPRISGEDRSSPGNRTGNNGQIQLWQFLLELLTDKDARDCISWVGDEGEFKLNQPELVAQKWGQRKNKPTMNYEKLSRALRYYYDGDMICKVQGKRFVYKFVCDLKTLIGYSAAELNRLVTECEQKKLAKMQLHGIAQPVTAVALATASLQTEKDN
How it was run: as §1

ERG = molecular target: T3, ERG (Homo sapiens, UniProt P11308 1-479)
T3 sequence: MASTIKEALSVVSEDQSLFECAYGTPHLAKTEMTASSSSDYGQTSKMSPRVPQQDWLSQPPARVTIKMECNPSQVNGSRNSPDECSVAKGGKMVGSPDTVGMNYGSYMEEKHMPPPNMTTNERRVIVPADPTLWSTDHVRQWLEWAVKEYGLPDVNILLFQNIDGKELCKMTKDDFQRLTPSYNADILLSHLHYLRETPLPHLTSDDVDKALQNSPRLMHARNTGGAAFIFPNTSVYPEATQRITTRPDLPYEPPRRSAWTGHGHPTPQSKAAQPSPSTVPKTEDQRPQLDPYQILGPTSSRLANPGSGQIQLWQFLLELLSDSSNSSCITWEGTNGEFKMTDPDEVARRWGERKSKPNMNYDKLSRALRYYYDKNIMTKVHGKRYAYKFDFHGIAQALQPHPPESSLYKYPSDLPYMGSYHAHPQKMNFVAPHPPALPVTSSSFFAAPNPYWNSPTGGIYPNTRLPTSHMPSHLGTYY
How it was run: as §1

ELF1 = ELF1 (Homo sapiens, UniProt P32519 1-619)
How it was run: as §1

ELK3 = molecular target: T4, ELK3 (Homo sapiens, UniProt P41970 1-407)
T4 sequence: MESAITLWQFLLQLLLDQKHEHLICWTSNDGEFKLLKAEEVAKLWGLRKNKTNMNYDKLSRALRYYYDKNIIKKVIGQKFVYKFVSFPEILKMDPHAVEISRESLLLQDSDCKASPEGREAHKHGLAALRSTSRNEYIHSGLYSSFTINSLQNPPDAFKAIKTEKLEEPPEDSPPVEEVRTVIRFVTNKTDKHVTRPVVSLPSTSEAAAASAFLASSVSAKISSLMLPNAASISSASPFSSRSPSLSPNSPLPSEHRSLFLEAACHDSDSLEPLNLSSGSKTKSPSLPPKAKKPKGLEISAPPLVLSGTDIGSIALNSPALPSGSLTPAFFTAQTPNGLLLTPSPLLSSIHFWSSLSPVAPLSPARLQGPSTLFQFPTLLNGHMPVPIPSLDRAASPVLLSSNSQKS
How it was run: as §1

SPIC = molecular target: T5, SPIC (Homo sapiens, UniProt Q8N5J4 1-248)
T5 sequence: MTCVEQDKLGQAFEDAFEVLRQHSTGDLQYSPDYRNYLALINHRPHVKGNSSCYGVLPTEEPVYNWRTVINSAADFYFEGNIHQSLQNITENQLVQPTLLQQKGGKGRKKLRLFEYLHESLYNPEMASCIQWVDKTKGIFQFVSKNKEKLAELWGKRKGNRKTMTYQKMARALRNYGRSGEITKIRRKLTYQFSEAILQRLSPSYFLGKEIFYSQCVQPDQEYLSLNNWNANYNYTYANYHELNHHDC
How it was run: as §1

ELF4 = ELF4 (Homo sapiens, UniProt Q99607 1-663)
How it was run: as §1

ELF3 = molecular target: T6, ELF3 (Homo sapiens, UniProt P78545 1-371)
T6 sequence: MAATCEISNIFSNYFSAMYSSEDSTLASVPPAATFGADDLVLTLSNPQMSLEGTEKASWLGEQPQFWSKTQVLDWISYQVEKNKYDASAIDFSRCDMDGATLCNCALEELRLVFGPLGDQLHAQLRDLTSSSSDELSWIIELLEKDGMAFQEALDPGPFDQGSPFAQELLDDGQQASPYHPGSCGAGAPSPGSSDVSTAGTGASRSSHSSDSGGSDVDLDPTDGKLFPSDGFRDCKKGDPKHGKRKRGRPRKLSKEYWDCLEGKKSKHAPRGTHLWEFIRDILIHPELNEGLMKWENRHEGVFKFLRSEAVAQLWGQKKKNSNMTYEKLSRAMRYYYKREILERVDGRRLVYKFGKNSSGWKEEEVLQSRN
How it was run: as §1

ERF = molecular target: T7, ERF (Homo sapiens, UniProt P50548 1-548)
T7 sequence: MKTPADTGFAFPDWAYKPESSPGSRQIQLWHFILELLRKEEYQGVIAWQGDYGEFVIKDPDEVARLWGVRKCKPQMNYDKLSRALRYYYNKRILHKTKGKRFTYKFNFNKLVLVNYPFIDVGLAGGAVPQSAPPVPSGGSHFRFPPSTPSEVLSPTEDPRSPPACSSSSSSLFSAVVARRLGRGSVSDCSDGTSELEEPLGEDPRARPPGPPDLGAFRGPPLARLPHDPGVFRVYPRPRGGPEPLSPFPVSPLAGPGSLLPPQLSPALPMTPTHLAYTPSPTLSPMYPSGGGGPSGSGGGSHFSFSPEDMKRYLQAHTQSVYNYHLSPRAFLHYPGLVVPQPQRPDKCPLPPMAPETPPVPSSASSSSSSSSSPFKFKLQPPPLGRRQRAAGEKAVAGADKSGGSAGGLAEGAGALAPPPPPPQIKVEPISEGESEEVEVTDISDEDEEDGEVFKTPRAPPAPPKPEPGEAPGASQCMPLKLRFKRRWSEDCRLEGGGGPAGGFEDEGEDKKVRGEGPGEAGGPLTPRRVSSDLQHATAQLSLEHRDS
How it was run: as §1

ETV3L = molecular target: T8, ETV3L (Homo sapiens, UniProt Q6ZN32 1-361)
T8 sequence: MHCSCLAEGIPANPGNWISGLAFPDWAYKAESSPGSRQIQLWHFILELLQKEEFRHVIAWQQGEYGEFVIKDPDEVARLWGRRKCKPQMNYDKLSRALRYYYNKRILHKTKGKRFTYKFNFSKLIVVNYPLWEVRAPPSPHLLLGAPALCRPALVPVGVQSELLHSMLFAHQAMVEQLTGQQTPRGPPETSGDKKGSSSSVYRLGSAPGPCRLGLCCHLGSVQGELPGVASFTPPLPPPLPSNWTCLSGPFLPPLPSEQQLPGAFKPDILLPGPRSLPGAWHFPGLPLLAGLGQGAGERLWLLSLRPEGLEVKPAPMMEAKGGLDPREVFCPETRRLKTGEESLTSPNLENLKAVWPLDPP
How it was run: as §1

ETS2 = molecular target: T9, ETS2 (Homo sapiens, UniProt P15036 1-469)
T9 sequence: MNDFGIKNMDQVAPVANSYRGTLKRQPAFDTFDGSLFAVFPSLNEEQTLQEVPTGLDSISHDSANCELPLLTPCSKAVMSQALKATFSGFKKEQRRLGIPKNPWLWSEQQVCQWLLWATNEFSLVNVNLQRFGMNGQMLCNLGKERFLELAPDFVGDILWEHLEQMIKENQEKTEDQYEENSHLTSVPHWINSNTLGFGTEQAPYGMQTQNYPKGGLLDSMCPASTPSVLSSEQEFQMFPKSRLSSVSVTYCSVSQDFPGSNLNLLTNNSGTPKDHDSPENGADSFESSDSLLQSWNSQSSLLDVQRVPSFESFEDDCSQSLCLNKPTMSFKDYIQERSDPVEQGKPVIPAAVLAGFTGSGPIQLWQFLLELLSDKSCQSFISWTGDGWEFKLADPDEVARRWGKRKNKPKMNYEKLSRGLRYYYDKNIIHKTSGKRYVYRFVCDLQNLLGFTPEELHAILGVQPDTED
How it was run: as §1

SPDEF = molecular target: T10, SPDEF (Homo sapiens, UniProt O95238 1-335)
T10 sequence: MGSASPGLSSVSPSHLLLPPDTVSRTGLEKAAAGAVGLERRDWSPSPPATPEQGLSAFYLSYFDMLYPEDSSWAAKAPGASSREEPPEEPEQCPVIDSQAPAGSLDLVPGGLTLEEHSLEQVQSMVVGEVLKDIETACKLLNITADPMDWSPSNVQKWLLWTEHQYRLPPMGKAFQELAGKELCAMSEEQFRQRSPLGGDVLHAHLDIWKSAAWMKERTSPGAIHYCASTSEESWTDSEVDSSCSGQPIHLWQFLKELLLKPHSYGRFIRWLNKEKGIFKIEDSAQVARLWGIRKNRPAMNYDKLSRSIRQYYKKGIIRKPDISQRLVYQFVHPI
How it was run: as §1

ETV7 = molecular target: T11, ETV7 (Homo sapiens, UniProt Q9Y603 1-341)
T11 sequence: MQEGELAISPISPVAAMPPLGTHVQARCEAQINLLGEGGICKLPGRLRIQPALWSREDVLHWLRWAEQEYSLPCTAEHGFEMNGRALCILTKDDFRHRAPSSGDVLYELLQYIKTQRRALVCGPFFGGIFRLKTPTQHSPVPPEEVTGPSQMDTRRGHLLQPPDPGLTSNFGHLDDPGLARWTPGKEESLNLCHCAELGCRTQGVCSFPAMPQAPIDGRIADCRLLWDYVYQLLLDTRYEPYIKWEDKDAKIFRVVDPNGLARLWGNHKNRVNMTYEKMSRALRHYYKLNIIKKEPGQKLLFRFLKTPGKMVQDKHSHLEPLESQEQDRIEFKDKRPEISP
How it was run: as §1

ETV3 = molecular target: T12, ETV3 (Homo sapiens, UniProt P41162-2 1-143)
T12 sequence: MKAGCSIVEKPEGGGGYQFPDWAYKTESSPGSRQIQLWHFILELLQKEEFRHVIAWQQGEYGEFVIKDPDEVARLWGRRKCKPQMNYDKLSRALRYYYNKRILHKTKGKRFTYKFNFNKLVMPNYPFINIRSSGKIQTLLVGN
How it was run: as §1

ETV6 = ETV6 (Homo sapiens, UniProt P41212 1-452)
How it was run: as §1

Chain of ELF1 (P32519 whole entry): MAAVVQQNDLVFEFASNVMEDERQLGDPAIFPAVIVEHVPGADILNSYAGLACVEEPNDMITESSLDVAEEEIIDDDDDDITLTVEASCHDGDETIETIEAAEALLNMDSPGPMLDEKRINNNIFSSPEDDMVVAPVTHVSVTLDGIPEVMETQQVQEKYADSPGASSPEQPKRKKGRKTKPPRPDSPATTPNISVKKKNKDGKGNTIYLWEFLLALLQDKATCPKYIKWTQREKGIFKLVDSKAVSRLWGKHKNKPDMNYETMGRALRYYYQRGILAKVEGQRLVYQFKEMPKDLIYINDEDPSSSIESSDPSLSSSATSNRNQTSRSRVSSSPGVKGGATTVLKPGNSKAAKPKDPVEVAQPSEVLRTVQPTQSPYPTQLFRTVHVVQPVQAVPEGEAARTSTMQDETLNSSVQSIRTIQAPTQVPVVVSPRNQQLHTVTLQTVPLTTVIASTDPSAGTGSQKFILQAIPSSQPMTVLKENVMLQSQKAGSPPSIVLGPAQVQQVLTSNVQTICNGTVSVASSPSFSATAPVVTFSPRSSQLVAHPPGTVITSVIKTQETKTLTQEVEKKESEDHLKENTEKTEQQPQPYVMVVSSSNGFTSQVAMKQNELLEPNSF
Chain of ETV6 (P41212 whole entry): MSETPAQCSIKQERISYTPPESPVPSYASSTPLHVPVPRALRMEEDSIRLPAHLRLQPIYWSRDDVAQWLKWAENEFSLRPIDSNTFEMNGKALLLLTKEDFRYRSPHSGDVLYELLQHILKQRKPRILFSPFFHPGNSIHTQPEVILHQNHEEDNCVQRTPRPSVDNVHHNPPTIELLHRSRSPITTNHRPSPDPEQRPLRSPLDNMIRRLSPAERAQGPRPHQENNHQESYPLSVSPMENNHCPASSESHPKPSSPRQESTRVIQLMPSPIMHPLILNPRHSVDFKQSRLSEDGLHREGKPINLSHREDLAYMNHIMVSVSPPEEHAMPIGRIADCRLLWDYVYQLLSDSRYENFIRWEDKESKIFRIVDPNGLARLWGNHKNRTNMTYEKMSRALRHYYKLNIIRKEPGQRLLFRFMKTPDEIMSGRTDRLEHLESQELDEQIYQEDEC
Chain of ELF4 (Q99607 whole entry): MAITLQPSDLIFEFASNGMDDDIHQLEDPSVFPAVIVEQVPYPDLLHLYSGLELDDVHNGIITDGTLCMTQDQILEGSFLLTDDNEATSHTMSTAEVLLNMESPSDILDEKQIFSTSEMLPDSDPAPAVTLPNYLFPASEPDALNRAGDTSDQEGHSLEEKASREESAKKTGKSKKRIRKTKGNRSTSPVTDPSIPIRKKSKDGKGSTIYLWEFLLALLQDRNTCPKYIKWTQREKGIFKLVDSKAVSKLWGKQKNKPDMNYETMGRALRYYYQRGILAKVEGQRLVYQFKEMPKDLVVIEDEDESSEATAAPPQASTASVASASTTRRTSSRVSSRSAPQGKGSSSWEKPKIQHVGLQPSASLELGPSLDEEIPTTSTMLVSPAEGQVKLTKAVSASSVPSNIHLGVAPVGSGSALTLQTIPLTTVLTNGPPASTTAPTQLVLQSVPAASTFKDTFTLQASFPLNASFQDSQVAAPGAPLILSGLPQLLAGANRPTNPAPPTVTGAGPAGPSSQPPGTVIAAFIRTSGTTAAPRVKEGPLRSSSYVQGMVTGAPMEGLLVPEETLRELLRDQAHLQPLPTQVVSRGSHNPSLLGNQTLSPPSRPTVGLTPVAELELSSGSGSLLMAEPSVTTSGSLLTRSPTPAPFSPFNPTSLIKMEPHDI

For CTAGAA, the binding signal (ELK1) was 1 fold enrichment (6-mer frequency, TF over GST control), the binding signal (GABPA) was 1.05 fold enrichment (6-mer frequency, TF over GST control) and the binding signal (ERG) was 1.05 fold enrichment (6-mer frequency, TF over GST control). For the same sequence, the binding signal (ELF1) was 1.04 fold enrichment (6-mer frequency, TF over GST control), the binding signal (ELK3) was 1.09 fold enrichment (6-mer frequency, TF over GST control) and the binding signal (SPIC) was 1.03 fold enrichment (6-mer frequency, TF over GST control). For the same sequence, the binding signal (ELF4) was 1.05 fold enrichment (6-mer frequency, TF over GST control), the binding signal (ELF3) was 1.03 fold enrichment (6-mer frequency, TF over GST control) and the binding signal (ERF) was 1.28 fold enrichment (6-mer frequency, TF over GST control). For the same sequence, the binding signal (ETV3L) was 1.03 fold enrichment (6-mer frequency, TF over GST control), the binding signal (ETS2) was 1.02 fold enrichment (6-mer frequency, TF over GST control) and the binding signal (SPDEF) was 1.01 fold enrichment (6-mer frequency, TF over GST control). The binding signal (ETV7) was 1.02 fold enrichment (6-mer frequency, TF over GST control), the binding signal (ETV3) was 1.01 fold enrichment (6-mer frequency, TF over GST control) and the binding signal (ETV6) was 1.04 fold enrichment (6-mer frequency, TF over GST control).

Reference: paper PMC7862700, “An all-to-all approach to the identification of sequence-specific readers for epigenetic DNA modifications on cytosine”
